Assay outcomes: PubChem BioAssay, Johns Hopkins Ion Channel Center
KCNQ2 block = rat KCNQ2 potassium channel inhibitors, primary screen, cell-based, CHO-K1, FluxOR thallium flux, B-score; Potassium voltage-gated channel subfamily KQT member 2 (Rattus norvegicus), O88943; 20 min; hits give low values; B-score at 10 µM; 1.1% of 310,000 active; AID 2156, 2009;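 active = fluorescence ratio B-score at most minus 3 library SDs, with starting brightness B-score within 2 library SDs, cut at about -5.5 in these data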
KCNQ2 enhance = potentiators of rat KCNQ2 potassium channel; Potassium voltage-gated channel subfamily KQT member 2 (Rattus norvegicus), O88943; CHO-K1 KCNQ2, FluxOR thallium flux fluorescence; hits give high values; B-score at 10 µM; 0.54% of 310,000 active; AID 2239, 2010;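 active = fluorescence ratio B-score at least 3 SD of library B-scores, with initial fluorescence B-score within 3 of them, cut at about 5.3 in these data; same plate scores as AID 2156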;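 note: B-score of peak minus minimum over baseline fluorescence ratio after K+ and Tl+ stimulus; positive B-score means potentiation of KCNQ2 with more thallium influx and brighter signal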
Numbers stand for hits; - = inactive; . = no result given. An excerpt weighted towards active compounds, which were near 1.6% of everything screened.

SMILES | KCNQ2 block | KCNQ2 enhance
O=[N+]([O-])c1ccc(Nc2nc(N/N=C\c3ccc4c(c3)OCO4)nc(N3CCCCC3)n2)cc1 | -5.8 | -
N#Cc1nc(COc2ccccc2)oc1N1CCN(Cc2ccccc2)CC1 | -6.4 | -
CCOC(=O)/C(=C\c1ccc(Cl)cc1)c1nc2sc(C)c(C)c2c(=O)[nH]1 | -6.93 | -
CCc1nc(SCC(=O)N2CCCC2)c2c(=O)n(C)c(=O)n(C)c2n1 | - | -
CCCCC(=Nc1ccccc1OC)C1=C(O)CC(c2ccccc2)CC1=O (stereo not drawn) | -6.48 | -
N=c1n(Cc2ccccc2)c2ccccc2n1CC(O)COc1ccc(Cl)cc1Cl (stereo not drawn) | -5.98 | -
O=C(c1cccs1)c1no[n+]([O-])c1C(=O)c1cccs1 | -14.2 | -
O=C1c2ccccc2C(Nc2ccc(Cl)cn2)N1c1ccccn1 (stereo not drawn) | -6.56 | -
O=C(O)c1cc(NN=Nc2cccc([N+](=O)[O-])c2)cc([N+](=O)[O-])c1 | - | -
O=C(NC(=O)c1cccc(OC(F)(F)C(F)F)c1)OC1CCS(=O)(=O)C1 (stereo not drawn) | - | .
CC(=O)N1CCN(CC(=O)Nc2ccc([N+](=O)[O-])cc2Br)CC1 | - | -
CC(c1nnnn1C(C)(C)C)N(Cc1cccnc1)Cc1ccccc1Cl (stereo not drawn) | - | .
COc1ccc(C(OCC(O)CN(C)C2CCCCC2)c2ccc(OC)cc2)cc1 (stereo not drawn) | - | .
Cc1nc(NC(=O)c2ccccc2)sc1-c1csc(Nc2cccc(F)c2)n1 | - | -
c1ccc(Cn2c(CNc3nc4ccccc4n3CCN3CCOCC3)nc3ccccc32)cc1 | -6 | -
O=c1cc(CN2CCc3ccccc32)c2ccc(O)cc2o1 | - | .
CCOC(=O)C1=C(C)NC(=O)NC1/C(C)=C/c1ccccc1 (stereo not drawn) | - | -
Cc1c(CCC(=O)NCCCN2CCCC2=O)c(=O)oc2c(C)c(O)ccc12 | - | -
C=CCn1c(SCc2cc(=O)n3ccsc3n2)nc2sc(C)c(C)c2c1=O | -9 | -
O=C1c2ccccc2C(=O)N1CCCCN(C(=O)c1ccc(Cl)s1)c1ccc(Cl)cc1 | -5.6 | -
CCCCn1c(-c2sccc2C)n[nH]c1=S | - | -
O=C(Cn1ccc(C(F)(F)F)n1)N=Nc1c(O)[nH]c2ccccc12 | - | .
O=C(CC1c2ccccc2Oc2ccccc21)Nc1ccccc1C(F)(F)F | - | .
CCc1ccc(-c2cn(-c3nc(C)cc(C)n3)c(=N)o2)cc1 | -6.37 | -
COc1nc(N/N=C/c2ccccc2F)nc(N2CCCCC2)n1 | - | .
SMILES | KCNQ2 block | KCNQ2 enhance
COc1ccc(-n2nc(C(=O)NCC(=O)NCCN(C)C)c3ccccc3c2=O)c(OC)c1 | - | -
O=C(CSc1ccc(F)cc1)Nc1nnc(-c2ccco2)o1 | - | -
O=C(COc1cccc2ccccc12)N1c2ccccc2CCc2ccccc21 | -7.2 | -
Cc1cc(C)c2sc(N(CCN(C)C)C(=O)c3ccc4ccccc4c3)nc2c1 | -5.9 | -
CN(C)C(=O)c1ccccc1Sc1ccc(Cl)cc1Cl | - | .
C=CCOc1ccccc1CN(CCc1ccccc1)C(=O)c1cccc(S(C)(=O)=O)c1 | - | .
COc1ccc(OCC(O)CNC(C)c2ccccc2)cc1 (stereo not drawn) | - | -
Clc1ccccc1CN(Cc1ccccc1)C(c1cccs1)c1nnnn1C1CCCC1 (stereo not drawn) | -5.8 | -
COc1cccc(NC(=O)c2ccc(NC(=O)C3CC(=O)OC34CCCCC4)cc2)c1 (stereo not drawn) | - | -
O=C(Cc1csc(-c2ccccc2)n1)NCc1ccc(F)cc1 | - | .
CC1=C(C(=O)Nc2ccccc2)C(c2ccco2)C(C#N)=C(SCc2ccccc2)N1 (stereo not drawn) | -6.5 | -
Cc1ccc2c(c1)C1CN(C)CCC1N2CC(=O)N(C)c1ccccc1 (stereo not drawn) | - | 5.6
CCC1CCCCN1S(=O)(=O)c1ccc(NC(=O)C2CCCO2)cc1 (stereo not drawn) | - | -
COc1ccccc1/C=C1\N=C(C(C)(C)C)OC1=O | - | -
COc1ccc(NC(=O)c2c[nH]n3c(=O)cc(C4CCN(C(=O)OC(C)(C)C)CC4)nc23)cc1Cl | - | 6.33
O=C(Nc1ccc(F)cc1F)c1cccn1-c1ncc(C(F)(F)F)cc1Cl | - | .
CC(C)N1C(=O)CCC1C(=O)NCc1ccccc1Cl (stereo not drawn) | - | .
N=c1c2ccccc2nc2n1CCCCCCCCCCC2 | - | -
COc1cccc(N2CCN(C(=O)c3cccc(N4C(=O)NC5CC4(C)Oc4c(OC)cccc45)c3)CC2)c1 (stereo not drawn) | - | -
O=C(COC(=O)C1(c2ccc(Cl)cc2)CCCC1)N1CCc2ccccc21 | -7.3 | -
CC(C(=O)NCC1CCCCC1)N(C)Cc1ccc(Br)cc1 (stereo not drawn) | - | .
O=C(NCC1CCCN(C(=O)Cc2ccccc2Cl)C1)c1ccc(F)cc1 (stereo not drawn) | - | .
CCC(=O)c1ccccc1OCCCN1CCC(Cc2ccccc2)CC1 | - | -
CC(Sc1ccc(Cl)cc1)C(=O)Nc1ccc2c(c1)OCO2 (stereo not drawn) | - | -
